Experimental data as given in the OligoGym collection.

These sequences were tested against CORIN (assay: pooled miR-30 sensor sort-seq; sequence = guide strand). Settings: shRNA.
Note: reference of the scale not given here.

| Sequence | sensor-assay potency score (higher = more potent) |
| --- | --- |
| TTGATTGTCTGAATTTTCCTCT | 0.641 |
| ATGATCTTGATATACATCCAGA | -1.55 |
| ATTTGTAAGAATAACATCGGAC | -0.147 |
| TTGATATACATCCAGAATGGGG | -1.35 |
| TAAAATTGCAGGTAGTATCTAT | 0.492 |
| TTGAACTTTCATACAATCGTGA | 0.765 |
| TAAATCTGTCTTTTAATCCATT | -1.02 |
| TTAAACATGTAAATTATCTTGG | 0.389 |
| TTGAGTATGTAGCTACAACTGT | -0.57 |

Each sequence was assayed against CORO2B in the same assay as above. Settings: shRNA.

| Sequence | sensor-assay potency score (higher = more potent) |
| --- | --- |
| TAGAAGCGGAACACCTCGCAGG | -0.524 |
| TTTCTAATAAATCTATTCCGTT | -1.03 |
| TTCTTGTCCTTGCACGTGGTGG | -1.22 |
| TATTTCAATTCTATCCTTGGGA | 0.222 |
| TAATGCATCTAGTAGATCCTAG | 0.537 |
| TTGTCGTGCACATTCTTGGTGA | -0.294 |
| TAGACATTCCGGAACTTGGAGC | -1.06 |
| ATCTGTCTTGTGTTCCACCTGG | -0.685 |
| TTTTCTAATAAATCTATTCCGT | -0.324 |
| TTCTAATAAATCTATTCCGTTG | -0.9 |
| TTGTAGAAGCGGAACACCTCGC | -0.204 |
| TTGTAGTCGTAGCCAGCGCTGA | -0.89 |

These sequences were tested against COX10 in the same assay as above. Settings: shRNA.

| Sequence | sensor-assay potency score (higher = more potent) |
| --- | --- |
| TTCGTTTATAATCTTGTTCTAA | 0.241 |
| ATAATCTTGTTCTAAACCCAGC | -0.854 |
| TTTAGAAGGAACTGCTTCCAAC | -0.611 |
| TTGAAATGAGGAAACTGCCAGG | -0.59 |
| TCTGCGTCCACGTAGAAGCGGA | -0.792 |
| TTCTTTGTCCTATTCATGTTTG | -0.705 |
| TTATCTACCTACAATCCCTTTA | -0.2 |
| TTCAGTGGTGTGTAGCAGCAGG | -0.511 |
| TGATTTTGGATAGTCGAGCCAA | -0.198 |
| TACACTTGCAGCTTCATCTCTT | 1.01 |
| TCTAGTTCTATCAATTCCTTTT | -0.971 |
| TTTCTGGACAAAGATAGGCTGG | -0.448 |
| TTGTTTAACTCTCCCACCCCGA | -0.416 |
| TTGTATTCACTGACTGAGCTGA | -0.0577 |
| TGCAGTGGTACTTACAACCAGA | -1.05 |
| TATTGTTAGAAGGACTATGGTT | -0.28 |
| TTTCTGCTTTGGCTTGACCTGA | -0.722 |
| TTTTAGAAGGAACTGCTTCCAA | -0.134 |
| TACCACAACATGCTCGCCTGGC | -0.0841 |
